Experimental data taken from the supplement of paper PMC7156485.
Several values for one entry are separate records, joined by “and”; a condition that tells them apart may be missing. Equal values may be shown once. ± gives the standard deviation of the averaged measurements.

Assays:
Details in all cases: concentration: 10 µM; 24 h
HCC1569 [1] = experiment: cell number relative to DMSO (% of DMSO); higher = more cells (less growth inhibition / toxicity)
Summary of the method: (§1)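 Cells were seeded at 800 per well in 384-well plates with RPMI containing 10% FBS; both HCC1569 and TDF lines were used. Compounds were added at 10 µM for 24 h at 37 °C, in triplicate, before fixation in 3.7% formaldehyde and staining with a rabbit anti-H1.0 antibody, an AlexaFluor 647 secondary and DAPI. H1.0 nuclear intensity or cell number is reported as percent of the plate control using the median of replicates, and HCC1569 values were smoothed for positional effects.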

TDF [2] = experiment: as above
Summary of the method: as §1

TDF [3] = experiment: H1.0 immunofluorescence intensity relative to DMSO (% of DMSO); higher = stronger H1.0 induction, active = 120 or more
Summary of the method: as §1

HCC1569 [4] = experiment: H1.0 immunofluorescence intensity relative to DMSO (% of DMSO); higher = stronger H1.0 induction, active = 140 or more
Summary of the method: as §1
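Wherever H1.0 immunofluorescence intensity relative to DMSO is given: TDF is a line of transformed human dermal fibroblasts of mesenchymal origin.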
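Wherever cell number relative to DMSO is given: TDF denotes transformed human dermal fibroblasts of mesenchymal origin.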

| SMILES | cell number (HCC1569 [1]) | cell number (TDF [2]) | H1.0 immunofluorescence intensity (TDF [3]) | H1.0 immunofluorescence intensity (HCC1569 [4]) |
| --- | --- | --- | --- | --- |
| CC1=C(C(=O)O)N2C(=O)C(NC(=O)C(N)c3ccccc3)C2SC1 (stereo not given) [Cephalexin hydrate] | 104 | 111 | 102 (inactive) | 96.5 (inactive) |
| CC(=O)O.NC(=NCCCC(N)C(=O)O)NO [NG-Hydroxy-L-arginine acetate] | 97.8 | 107 | 91.4 (inactive) | 89.2 (inactive) |
| CNC(=O)C1OC(n2cnc3c(NCc4cccc(I)c4)ncnc32)C(O)C1O (stereo not given) | 102 | 114 | 87.4 (inactive) | 82.1 (inactive) |
| O=C(Nc1ncc(-c2cc(C(F)F)nn2-c2c(Cl)cccc2Cl)s1)C1CC1 | 52.3 | 9.11 | 176 (active) | 149 (active) |
| CNc1ncnc2c1ncn2C1CC(OP(=O)([O-])O)C(COP(=O)([O-])O)O1.[NH4+].[NH4+] (stereo not given) | 104 | 100 | 95 (inactive) | 92.4 (inactive) |
| N#Cc1cccc(-c2c[nH]c3ncnc(N4CCOCC4)c23)c1 [3-(4-morpholino-7H-pyrrolo[2,3-d]pyrimidin-5-yl)benzonitrile] | 107 | 110 | 86.3 (inactive) | 80.8 (inactive) |
| NCCS(=O)O [Hypotaurine] | 106 | 106 | 96.6 (inactive) | 88.6 (inactive) |
| CC(C)(C=O)Cc1cc(C(C)(C)C)c(O)c(C(C)(C)C)c1 | 109 | 106 | 92 (inactive) | 97.1 (inactive) |
| Cl.NC1(C(=O)O)CC1 [1-Aminocyclopropanecarboxylic acid hydrochloride] | 100 | 102 | 96.5 (inactive) | 100 (inactive) |
| Cc1cc(N)c2ccccc2[n+]1CCCCCCCCCC[n+]1c(C)cc(N)c2ccccc21.[Cl-].[Cl-] [Dequalinium dichloride] | 74.8 | 64.1 | 102 (inactive) | 123 (inactive) |
| CCCn1c(=O)c2[nH]c(C3CCCC3)nc2n(CCC)c1=O [8-Cyclopentyl-1,3-dipropylxanthine] | 101 | 92.5 | 99.5 (inactive) | 93.7 (inactive) |
| Cl.Cl.Cl.Ic1ccc(N2CCN(Cc3c[nH]c4ncccc34)CC2)cc1 [L-750,667 trihydrochloride] | 103 | 101 | 103 (inactive) | 108 (inactive) |
| CC(=Cc1ccc(C(=O)O)cc1)c1ccc2c(c1)C(C)(C)CCC2(C)C | 100.2 ± 0.57 | 106 ± 2.4 | 89.4 (inactive) | 111 (inactive) |
| C#CCN[C@H]1CCc2ccccc21 [N-[(1S)-2,3-dihydro-1H-inden-1-yl]-N-(2-propynyl)amine] | 102 | 104 | 92.2 (inactive) | 98.1 (inactive) |
| Cc1cc(N)c2ccccc2[n+]1CCCCCCCCCCCCCC[n+]1c(C)cc(N)c2ccccc21.[I-].[I-] [Dequalinium analog, C-14 linker] | 101 | 102 | 95.7 (inactive) | 100 (inactive) |
| Cc1cccc(C)c1OCC(N)C(C)C.I (stereo not given) | 103 | 108 | 91.3 (inactive) | 94.3 (inactive) |
| CCC(=O)OC1(C(=O)CCl)C(C)CC2C3CCC4=CC(=O)C=CC4(C)C3(F)C(O)CC21C (stereo not given) [Clobetasol Propionate] | 109 | 114 | 87.8 (inactive) | 100 (inactive) |
| Cc1cc(C)c(C=C2C(=O)Nc3ccccc32)[nH]1 | 102 | 108 and 105 | 94.2 (inactive) and 92.7 (inactive) | 115 (inactive) and 103 (inactive) |
| CC(=O)OC12COC1CC(O)C1(C)C(=O)C(O)C3=C(C)C(OC(=O)C(O)C(NC(=O)OC(C)(C)C)c4ccccc4)CC(O)(C(OC(=O)c4ccccc4)C21)C3(C)C (stereo not given) [Docetaxil] | 61.6 | 13 | 147 (active) | 144 (active) |
| CC1CC2C3CCC4=CC(=O)C=CC4(C)C3(F)C(O)CC2(C)C1(O)C(=O)CO (stereo not given) [Betamethasone] | 97.2 | 106 | 75.2 (inactive) | 99.5 (inactive) |
| CC(C)(S)[C@H](N)C(=O)O [L-Penicillamine] | 100 | 102 | 98.5 (inactive) | 90.8 (inactive) |
| O=c1cc(N2CCNCC2)oc2c(-c3ccccc3)cccc12 | 101 | 98.3 | 92.8 (inactive) | 136 (inactive) |
| CCN(CC)CCNC(=O)c1cc(Cl)c(N)cc1OC [Metoclopramide] | 102 | 105 | 97.1 (inactive) | 108 (inactive) |
| O=C(O)c1cccnc1Nc1cccc(C(F)(F)F)c1 [Niflumic acid] | 98.8 ± 5.9 | 95.2 ± 23 | 97.7 (inactive) | 101 (inactive) |
| Nc1c(C(=O)O)c2nc3c(C(=O)O)cccc3oc-2cc1=O [2-amino-3-oxo-3H-phenoxazine-1,9-dicarboxylic acid] | 92 | 88.1 | 110 (inactive) | 101 (inactive) |
